Hits are enriched below; roughly 2.9% of the tested compounds scored in any of these assays.
B2AR arrestin – recruits beta-arrestin to the human beta2-adrenergic receptor; P07550; beta-arrestin recruitment to beta2AR, cell-based reporter; Potency, µM (titrated, usually from 46.1 µM), for the others: at the highest dose activation, hits mostly activators; 330,000 tested, 0.02% active; AID 492947; active = well fitted activation curve with a large enough effect; inconclusive = small, poorly fitted or top-dose-only effect;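 note: potency is the fitted concentration of half-maximal effect; 0% = DMSO controls and full agonism = EC100 isoproterenol or metaproterenol; nearly all actives have a fitted effect of over 65% in size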
Target sequence (P07550 whole entry, looked up): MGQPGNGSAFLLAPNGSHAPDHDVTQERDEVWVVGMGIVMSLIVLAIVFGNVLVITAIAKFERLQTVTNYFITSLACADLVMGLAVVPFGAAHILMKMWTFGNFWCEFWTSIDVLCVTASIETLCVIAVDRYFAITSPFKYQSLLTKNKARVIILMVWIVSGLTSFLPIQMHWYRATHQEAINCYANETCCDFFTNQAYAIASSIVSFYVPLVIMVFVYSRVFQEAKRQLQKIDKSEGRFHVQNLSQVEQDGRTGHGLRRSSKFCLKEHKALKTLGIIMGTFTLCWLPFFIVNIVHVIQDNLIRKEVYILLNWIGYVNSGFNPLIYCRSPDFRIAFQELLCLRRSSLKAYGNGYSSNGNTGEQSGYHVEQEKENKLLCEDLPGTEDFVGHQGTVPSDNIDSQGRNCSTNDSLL
D3 antag – D3 dopamine receptor (human) antagonism; AID 652054; max response, negative = inhibition, %; P35462; D3R cells, DiscoveRx beta-arrestin luminescence, antagonist mode; active compounds read low; 360,000 tested, 2.5% active; in the data active = max response below about -50%; inconclusive = no clear call, values can overlap the other calls; note: % is set by controls: 0 for no effect and ±100 for the full control effect
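Cells plated overnight at 1500 cells/well, then exposed to library compounds with dopamine controls for 90 minutes at 37 degrees C. DiscoveRx reagent added for 30–60 minutes at room temperature; luminescence read, quantitative HTS format.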
DRD3 agonist – agonists of human D3 dopamine receptor; max activation, %; AID 652048; D3R DiscoveRx beta-arrestin cells, luminescence, 90 min; P35462; 410,000 tested, 0.58% active; in the data active = max activation above about 30%; note: 0% is about no effect
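Cells at 1500/well, incubated overnight, then treated with pinned compounds (dopamine as control) for 90 min at 37 degrees C. DiscoveRx reagent added for 30 - 60 minutes at room temperature; luminescence read.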
TSHR antagonist – human thyrotropin receptor antagonism | P16473 | TSHR-expressing cells, TSH-stimulated cAMP HTRF, 2 h; active compounds read low | activity change, negative = inhibition, % at 11.5 µM | 330,000 tested, 0.2% active;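 active = activity change below a set negative limit, meaning inhibition stronger than a set level, cut at about -70% in these data; inconclusive = activity change between two set negative limits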; note: % is set by controls: 0 for no effect and ±100 for the full control effect
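TSHR-expressing cells were treated with compounds, then stimulated with TSH at EC80 (4nM final) for 2 hours at 37 deg C. Cellular cAMP was measured by HTRF competition between lysate cAMP and cAMP-d2 for a cryptate-labelled anti-cAMP antibody.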
Numbers without * were called inactive; ? = inconclusive; · = no result shown; + = active, no number.

SMILES	B2AR arrestin	D3 antag	DRD3 agonist	TSHR antagonist
COc1ccc(-c2cc(=O)oc3cc(OCc4nn[nH]n4)ccc23)cc1	0.0%	-53.3*	-4.8	-12.0
O=C(C1CCCCC1)N1CCCC(c2nc3c(nnn3Cc3ccccc3)c(=O)[nH]2)C1 (stereo not given)	-1.8%	-108.4*	8.6	7.4
COC(=O)COc1cccc(NS(=O)(=O)c2ccc(NC(C)=O)cc2)c1	-0.3%	-63.8*	-5.8	-12.9
COC(=O)c1ccc(-c2nc(CN3CCCN(C(=O)c4ccco4)CC3)c(C)o2)cc1	-0.2%	4.4	-1.2	26.8
CCN(CC)c1ccc(C(=O)NNC(=O)CCl)cc1	3.4%	-125.6*	-35.1	30.1
CCc1nc(SCC(=O)c2c[nH]c3ccccc23)n[nH]1	-0.3%	-5.5	2.9	-8.5
O=C(NCC1CCCO1)c1ccc(S(=O)(=O)N2CCC(c3nc4ccc(Cl)cc4[nH]3)CC2)cc1 (stereo not given)	-0.2%	-61.9*	-5.6	-10.6
COc1ccc(NC(=O)NCCN2CCc3ccccc3C2)cc1	-0.5%	-83.1*	-16.2	-2.1
COc1ccc(CNC(=O)C2CCN(S(=O)(=O)c3c(C)noc3/C=C/c3cccs3)CC2)cc1	·	·	11.1	·
Cc1ccc(C(=O)CCC(=O)OCc2nnc(-c3ccccc3)o2)cc1	-0.3%	-60.1*	2.9	6.8
CC(CCc1ccccc1)NC(=O)CN1CCN(Cc2ccc(Cl)cc2)C1=O (stereo not given)	-0.7%	-8.6	-0.7	-2.6
COc1ccccc1-c1noc(-c2ccc(N3CCN(C)CC3)c([N+](=O)[O-])c2)n1	·	·	-28.6	·
Cc1ccc(CN2CCN(CC(C)C)C(CCO)C2)s1 (stereo not given)	0.2%	7.9	-4.0	-2.1
CC1(C)Cc2c(ccc3ccccc23)/C(=C/C#N)N1	0.1%	+	-12.5	-2.0
CCN(c1ccccc1)S(=O)(=O)c1cc(C(=O)NCC(c2ccc(OC)cc2)N(C)C)ccc1C (stereo not given)	·	-89.5*	-20.1	·
COc1ccnc(CSC(N)=Nc2ccccc2C(F)(F)F)c1	-0.4%	-10.1	-11.0	3.7
Cc1ccc2onc(CNC(=O)N(C)Cc3ccccc3)c2c1	·	·	6.6	·
Clc1cccc(OCCN2CCN(CCOc3cccc(Cl)c3)CC2)c1	-0.7%	-21.3	57.7*	0.5
CCOc1ccc2nc(N(CCCN(C)C)C(=O)c3ccc(S(=O)(=O)N4CCc5ccccc5C4)cc3)sc2c1	-0.3%	-1.0	1.0	39.6
Cc1ccccc1CS(=O)(=O)c1ncc(Cl)c(C(=O)Nc2nnc(C(C)C)s2)n1	·	·	-14.3	·
CCOc1ccc(NS(=O)(=O)c2ccc3[nH]cc(C(=O)NCC4CCCO4)c(=O)c3c2)cc1 (stereo not given)	-0.4%	-55.2*	-2.0	-15.3
COc1ccc2nc(N(CCN(C)C)C(=O)c3ccc(C(=O)c4ccccc4)cc3)sc2c1	-0.2%	-15.3	0.4	-10.7
Cc1ccc(N(Cc2cccs2)C(=O)c2ccc(Br)o2)cc1	·	·	-16.6	·
Cc1ccc(C(C)C)c(OCCCN2C(=O)NC(C)(C)C2=O)c1	0.4%	-4.0	0.1	-3.8
CCOC(=O)c1cc(-c2csc(-c3ccc(C(C)(C)C)cc3)n2)on1	-0.9%	6.3	31.8*	-10.7
SMILES	B2AR arrestin	D3 antag	DRD3 agonist	TSHR antagonist
O=C(COc1ccc(Cl)cc1)OCc1cc(=O)n2nc(-c3cccs3)sc2n1	·	·	6.6	·
COc1nccnc1NS(=O)(=O)c1ccc(NC(=S)NC(=O)c2ccc(F)cc2)cc1	-0.9%	-64.7*	-7.2	-4.2
Cc1ccc2c(=O)cc(C(=O)Nc3ccc(S(=O)(=O)N(C)Cc4ccccc4)cc3)oc2c1	·	·	-2.3	·
COc1ccc(-c2csc(C(O)c3ccc(OC)cc3)n2)cc1 (stereo not given)	·	16.0	11.4	·
O=C(c1ccccc1)N1CCN(Cc2ccc3c(c2)OCO3)CC1	-0.1%	-78.4*	-25.0	-3.9
CCOc1ccc(C(=O)NCc2ccncc2)cc1OCC	-1.0%	?	3.1	-0.5
COc1ccc(CNC(=O)c2ccc3c(c2)N(Cc2ccccc2F)C(=O)c2ccccc2S3=O)cc1 (stereo not given)	·	·	2.2	·
COc1ccc(-c2[nH][nH]c(=O)c2NC(=O)c2ccccc2Br)cc1	·	-53.4*	-5.6	·
COc1ccc(NC(=O)N(CCC(C)C)C(C)c2ccccn2)c(OC)c1 (stereo not given)	0.5%	-53.0*	-5.1	-9.2
CN1CCN(CCCC(=O)c2ccc(C3CCCC3)cc2)CC1	-0.3%	-55.2*	-41.6	5.6
CN(C(=O)c1cccc(NC(=O)Cc2cccc([N+](=O)[O-])c2)c1)C1CCC1	0.0%	11.0	14.1	-3.9
CN(C)CCN(C(=O)c1ccc2ccccc2c1)c1nc2ccc(Br)cc2s1	-0.3%	-54.9*	-4.8	3.4
O=C(COc1ccccc1-c1nc(-c2ccccc2)no1)Nc1cccc([N+](=O)[O-])c1	·	·	15.0	·
Cc1cc(Cl)ccc1NC(=O)CN1C(=O)CSc2ccc(S(=O)(=O)N(C)C)cc21	·	·	-4.6	·
